# Compound activity deposited in PubChem BioAssay by several laboratories.
# SENP7 inh – inhibitors of human SENP7 protease | Q9BQF6 | inhibition, % at 5 µM | 1.5% of 330,000 active | recombinant SENP7, Z-RLRGG-aminoluciferin luminescence, 40 min;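 active means inhibition above about 50% at the single test dose, limit read from the data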;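 further: plate controls were DMSO with enzyme for no effect and no enzyme buffer wells for full effect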
# SENP8 block-1 – SENP8 protease inhibition. Q96LD8. purified SENP8, Z-RLRGG-aminoluciferin cleavage, luminescence. inhibition, % at 10 µM. 1.2% of 330,000 active. AID 2540; in the data active means inhibition above about 50%
# Target sequence (Q96LD8 whole entry, looked up): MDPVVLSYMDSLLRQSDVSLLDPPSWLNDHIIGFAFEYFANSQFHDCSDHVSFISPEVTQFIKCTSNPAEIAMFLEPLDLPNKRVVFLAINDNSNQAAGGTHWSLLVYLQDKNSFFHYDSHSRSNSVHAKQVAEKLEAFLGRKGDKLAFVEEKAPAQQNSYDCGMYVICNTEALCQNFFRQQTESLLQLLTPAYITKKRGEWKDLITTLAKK
# HSP90 refold inh – HSP90 refolding inhibition in rabbit reticulocyte lysate. luciferase refolding luminescence, 3 h. inhibition, % at 5.6 µM. 0.91% of 290,000 active. AID 1789;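 active means inhibition above the screen-wide mean plus 3 SD, computed separately per campaign, cut at about 16% in these data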;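 further: 0% = DMSO wells and 100% = 60 µM geldanamycin wells; inhibitors lower the luminescence because luciferase stays unfolded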
# SENP6 block – inhibitors of human SENP6 protease | 1.8% of 330,000 active | Q9GZR1 | AID 2599 | Recombinant SENP6 catalytic domain, aminoluciferin luminescence | inhibition, % at 10 µM;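 active means inhibition above about 50% at the single tested dose, limit read from the data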;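 further: plate controls were DMSO wells with enzyme for no effect and DMSO wells lacking enzyme for full effect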
# Target sequence (Q9GZR1 628-1112 limits assumed): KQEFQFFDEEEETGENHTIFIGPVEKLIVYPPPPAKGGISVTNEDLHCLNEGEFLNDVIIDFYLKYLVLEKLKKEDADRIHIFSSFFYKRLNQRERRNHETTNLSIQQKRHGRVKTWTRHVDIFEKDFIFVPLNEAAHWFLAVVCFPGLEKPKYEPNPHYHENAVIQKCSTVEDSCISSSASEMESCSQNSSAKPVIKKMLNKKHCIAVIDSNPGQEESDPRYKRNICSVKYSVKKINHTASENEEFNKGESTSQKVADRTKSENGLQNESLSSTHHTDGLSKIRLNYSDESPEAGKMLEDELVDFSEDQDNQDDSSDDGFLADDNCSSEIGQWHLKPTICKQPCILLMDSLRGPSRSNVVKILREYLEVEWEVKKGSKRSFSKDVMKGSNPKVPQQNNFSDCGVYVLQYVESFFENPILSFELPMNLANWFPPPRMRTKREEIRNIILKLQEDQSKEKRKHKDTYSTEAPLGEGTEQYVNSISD
# LGR2 inh – Drosophila LGR2 receptor signaling inhibition | HEK293 LGR2, CRE-luciferase, bursicon-stimulated, 4 h | AID 720647 | inhibition, % at 9.99 µM | 0.35% of 380,000 active;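 active means drop in luminescence signal, shown as inhibition above about 50% in the replicate tests, limit read from the data, passing the limit was not always enough; inconclusive means probably only some replicates passing the limit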;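 further: agonist challenge used bursicon conditioned medium at about half maximal strength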
# SENP8 block-2 – inhibitors of human SENP8 protease | Q96LD8 | recombinant SENP8, Nedd8 substrate fluorescence | inhibition, % at 20 µM | 0.64% of 360,000 active; in the data active means inhibition mostly above about 40%, no sharp cut-off; inactive means mostly below about 27%
# HSP90 confirm – HSP90 inhibition, confirmation assay; shares compounds with HSP90 refold inh; rabbit reticulocyte lysate, luciferase refolding luminescence, 3 h; inhibition, % at 5.9 µM; 64% of 2,300 active; in the data active means inhibition above about 18%;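 further: 0% = vehicle wells and 100% = reference inhibitor wells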
# FLuc counter – firefly luciferase inhibition, HSP90 counter-screen | shares compounds with HSP90 refold inh | purified native firefly luciferase, luminescence | inhibition, % at 5.9 µM | 48% of 2,300 active | AID 1847;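 active means inhibition above the mean inhibition of all tested sample wells plus 3 SD, cut at about 10% in these data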;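 further: 0% = DMSO with luciferase and 100% = wells lacking luciferase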
# SENP8 conf-1 – human SENP8 inhibition, confirmed. inhibition, % at 12.5 µM. shares compounds with SENP7 inh. 40% of 6,200 active. Recombinant SENP8, Z-RLRGG-aminoluciferin luminescence, 60 min;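 active means mean inhibition across replicates above about 50%, limit read from the data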
# SENP6 confirm – confirmation of human SENP6 protease inhibitors; shares compounds with SENP7 inh; recombinant SENP6, Z-RLRGG-aminoluciferin luminescence; inhibition, % at 12.5 µM; 58% of 6,200 active
# SENP7 conf – human SENP7 inhibition, confirmed; 69% of 6,200 active; recombinant SENP7, Z-RLRGG-aminoluciferin luminescence, 40 min; inhibition, % at 12.5 µM; shares compounds with SENP7 inh
# Casp3 select – caspase-3 inhibition (SENP selectivity assay); shares compounds with SENP7 inh; purified caspase-3, Z-DEVD-aminoluciferin luminescence, 60 min; inhibition, % at 12.5 µM; 60% of 6,200 active; AID 488918;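 active means mean inhibition above about 50%, limit read from the data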;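 further: plate controls were enzyme with DMSO for no effect and wells without caspase-3 for full effect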
# SENP luc ctr – luminescence interference (SENP counter-screen); shares compounds with SENP7 inh; Pre-incubated SENP8/Z-RLRGG-aminoluciferin, luciferase luminescence interference; inhibition, % at 12.5 µM; 39% of 6,200 active; AID 488919;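 active means mean inhibition above about 50% when retested at one dose, limit read from the data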;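 further: plate controls were DMSO wells with completed reaction for no effect and substrate without enzyme for full effect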
# SENP8 conf-2 – SENP8 (human) inhibition, single concentration confirmation; shares compounds with SENP8 block-2; purified SENP8, Nedd8-AMC/pro-Nedd8 cleavage fluorescence, 30 min; inhibition, % at 25 µM; 15% of 1,400 active; AID 624319; in the data active means inhibition mostly above about 39%, no sharp cut-off; inactive means mostly below about 34%
# * = called active by the depositor; ? = inconclusive; / = no result shown. Only some compounds are listed: those with a hit (about 2.3% of all), similar ones and a draw of the others.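 How the source made its calls, unless noted: active means mean inhibition above about 50% in the one-dose retest (limit read from the data); inactive means the rest.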
SMILES,SENP7 inh,SENP8 block-1,HSP90 refold inh,SENP6 block,LGR2 inh,SENP8 block-2,HSP90 confirm,FLuc counter,SENP8 conf-1,SENP6 confirm,SENP7 conf,Casp3 select,SENP luc ctr,others
CN(C)CC(=O)N[C@H]1CC[C@H](CCn2cc(C3CCCC3)nn2)O[C@@H]1CO,/,/,/,/,-1.1,/,/,/,/,/,/,/,/,
O=c1cc(-c2ccc(Cl)cc2)[nH][nH]1,7.3,-1.8,29.2*,11.4,/,43.1*,3.6,-11.7,/,/,/,/,/,SENP8 conf-2=33.4
Cc1ccc(NC(=O)c2ccc3c(c2)OCCO3)cc1C,91.9*,85.9*,42.4*,90.8*,76.5*,8.8,68.0*,60.9*,-10.8,86.1*,98.4*,85.7*,88.2*,
Cc1ccccc1COc1ccc2oc(C)c(C(=O)O)c2c1,-2.9,2.3,-0.1,-6.6,1.8,3.0,/,/,/,/,/,/,/,
Cc1nc(Nc2ccccc2)sc1C(=O)c1ccccc1,4.6,-8.5,-1.4,-6.8,-37.3,-19.9,/,/,/,/,/,/,/,
COCC(=O)N(C)C[C@H]1Oc2ncc(-c3ccc(C#N)cc3)cc2C(=O)N([C@H](C)CO)C[C@@H]1C,/,/,/,/,5.4,/,/,/,/,/,/,/,/,
c1ccc(OCc2nc3ccccc3s2)cc1,95.3*,87.6*,17.1*,92.8*,/,17.0,24.7*,8.4,84.8*,95.6*,100.6*,91.2*,84.2*,
CC(=O)[C@@H]1[C@@H](C(=O)c2ccccc2)[C@]2(C(=O)Nc3ccccc32)[C@H]2C=Cc3cc(F)ccc3N12,6.6,-5.5,-1.2,15.0,6.6,-36.1,/,/,/,/,/,/,/,
COc1ccc2c(c1)Cc1sc(NC(C)=O)nc1-2,62.4*,72.8*,31.8*,80.8*,/,66.7*,1.9,-10.1,-8.4,51.6*,75.8*,53.8*,28.9,SENP8 conf-2=65.5*
Cc1cnn(-c2cc(N/N=C/c3ccccc3F)ncn2)c1,-2.2,-1.2,-2.1,-10.4,/,11.8,/,/,/,/,/,/,/,
Cc1ccc2nc(NC(=O)c3cccs3)sc2c1,98.2*,88.7*,18.8*,91.6*,/,-360.6,40.1*,37.9*,42.2,89.2*,92.1*,74.5*,6.4,
COc1ccc(-c2cc(=O)[nH][nH]2)cc1,9.9,2.2,33.5*,17.0,/,41.5*,-4.2,-11.6,/,/,/,/,/,SENP8 conf-2=28.1
Cc1cc(N2CCCCC2)n2ncc(-c3ccccc3)c2n1,52.8*,29.3,36.7*,50.4*,/,-483.9,50.4*,54.2*,35.6,43.3,74.8*,32.0,24.0,
N#Cc1ccsc1NC(=O)COC(=O)c1ccc(Br)o1,0.4,1.6,/,2.0,13.2,-37.5,/,/,/,/,/,/,/,
Cc1cc(C(=O)Nc2ccc3c(c2)OCO3)cs1,73.0*,49.7,20.0*,64.5*,/,2.6,12.3,-14.2,70.4*,71.8*,92.9*,86.4*,74.7*,
C[C@@H]1CCCCO[C@H](CN(C)C(=O)CCC(F)(F)F)[C@@H](C)CN([C@@H](C)CO)C(=O)c2cc(NC(=O)CCCN(C)C)ccc2O1,/,/,/,/,-6.9,/,/,/,/,/,/,/,/,
O=[N+]([O-])c1ccccc1NCCNS(=O)(=O)c1ccc(Cl)cc1,-3.5,2.2,-4.2,-4.2,5.4,12.6,/,/,/,/,/,/,/,
CC(C)(C)c1cc(NC(=O)c2ccco2)no1,70.7*,32.5,19.1*,66.8*,-12.1,9.2,31.1*,12.4*,52.7*,56.6*,86.3*,83.4*,56.5*,
COc1cc(/C=N/N2CCN(c3ccccc3)CC2)cc(OC)c1OC(C)=O,-1.6,-7.0,-3.4,15.4,6.4,4.6,/,/,/,/,/,/,/,
O=C(Nc1ccc(N2CCCCC2)cc1)c1ccccn1,100.3*,94.6*,91.9*,101.0*,/,1.2,93.2*,89.3*,95.0*,98.4*,102.8*,97.7*,75.6*,
COc1cc(Br)c(C(=O)c2nccc3cc(OC)c(OC)cc23)cc1OC,91.8*,94.9*,41.8*,89.9*,6.8,112.8*,19.1*,-3.1,/,/,/,/,/,SENP8 conf-2=100.6*
Cc1ccc(S(=O)(=O)N2CCN(c3ccc([N+](=O)[O-])c(Sc4nncn4C)c3)CC2)cc1,2.2,-6.3,8.8,-0.5,5.9,28.0,/,/,/,/,/,/,/,
C[C@@H]1CN([C@@H](C)CO)C(=O)c2cc(NC(=O)Nc3ccc(F)cc3)ccc2O[C@@H]1CN(C)Cc1ccc(-c2ccccc2)cc1,/,/,/,/,-25.3,/,/,/,/,/,/,/,/,
O=C(Nc1ccc2c(c1)OCCO2)c1ccc(Cl)cc1,73.4*,59.4*,18.9*,81.2*,17.8,3.4,24.9*,15.3*,46.5,74.8*,92.4*,76.1*,14.3,
CC(=O)Nc1cc2nn(-c3ccccc3)nc2cc1C,76.9*,72.3*,20.9*,78.2*,/,-420.6,32.3*,21.1*,25.7,45.1,87.2*,78.8*,25.5,
SMILES,SENP7 inh,SENP8 block-1,HSP90 refold inh,SENP6 block,LGR2 inh,SENP8 block-2,HSP90 confirm,FLuc counter,SENP8 conf-1,SENP6 confirm,SENP7 conf,Casp3 select,SENP luc ctr,others
O=C(NNC(=O)c1ccccc1F)c1cccs1,-6.6,-8.5,-3.9,6.5,8.8,12.3,/,/,/,/,/,/,/,
O=c1cc(-c2cccc([N+](=O)[O-])c2)[nH][nH]1,11.1,1.2,23.8*,4.6,9.3,42.9*,0.4,-3.0,/,/,/,/,/,SENP8 conf-2=-1.1
Cc1[nH][nH]c(=O)c1C(c1ccc(-c2ccc(Cl)c(Cl)c2)o1)c1c(C)[nH][nH]c1=O,-4.4,5.8,18.3*,23.7,-21.6,73.7*,-0.2,0.2,/,/,/,/,/,SENP8 conf-2=62.9*
Cc1ccc2nc(NC(=O)CCCC(=O)O)sc2c1,57.9*,54.2*,16.9*,55.3*,?,3.8,24.0*,-8.7,3.4,16.5,26.8,17.5,6.7,
Cc1ccc(C(=O)O/N=C(\N)c2ccccc2)c(Cl)c1,98.9*,96.7*,56.4*,98.6*,97.1*,16.0,79.6*,86.6*,5.3,3.5,10.1,4.1,4.9,
COc1ccc(C(=O)Nc2ccc3ccccc3c2)c(OC)c1,91.3*,87.2*,23.9*,87.3*,44.8,9.7,19.5*,9.8*,91.3*,91.4*,98.5*,76.6*,72.2*,
